Data on 16 compounds can be found in PubChem BioAssay.

Values without a mark were called inactive. No rule for the calls is given here.

Chain of Pantothenate synthetase (Mycobacterium tuberculosis (strain ATCC 25618 / H37Rv)) (P9WIL5 whole entry, looked up): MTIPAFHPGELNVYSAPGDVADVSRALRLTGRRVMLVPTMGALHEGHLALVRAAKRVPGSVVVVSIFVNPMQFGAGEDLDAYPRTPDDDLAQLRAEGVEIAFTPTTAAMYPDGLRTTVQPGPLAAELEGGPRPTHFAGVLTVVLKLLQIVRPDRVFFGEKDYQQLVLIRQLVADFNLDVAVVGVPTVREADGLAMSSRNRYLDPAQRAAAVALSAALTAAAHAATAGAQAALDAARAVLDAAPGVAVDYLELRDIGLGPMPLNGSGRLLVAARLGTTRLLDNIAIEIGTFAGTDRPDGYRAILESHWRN

This assay addresses Pantothenate synthetase (Mycobacterium tuberculosis (strain ATCC 25618 / H37Rv)) (UniProt P9WIL5). The assay can be described thus: Coupled enzyme confirmation of inhibitors against recombinant Mtb PanC (AID 375).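 Also: 0% = full reaction with vehicle and 100% = no enzyme background.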 Conditions: coupled enzyme assay; at 10 µM, active compounds read high.
As to `O=S(=O)(NCCc1ccccc1F)c1cccc(S(=O)(=O)N2CCOCC2)c1`, the inhibition was 0%.

For the compound `CCN(CC)C(=O)CN(c1cc(Cl)ccc1OC)S(C)(=O)=O`, the inhibition is 0%.

For the compound `COc1ccc(N(CC(=O)NCCSC(C)(C)C)S(C)(=O)=O)c(OC)c1`, the inhibition was 2%. The result for `COc1cc2c(cc1OC)C(c1cccnc1)CC(=O)N2` (stereo unspecified) reads 5%. Next, `O=C(CCS(=O)(=O)c1cccc2nsnc12)N1CCN(Cc2ccc3c(c2)OCO3)CC1`: 0%; `COCCNC(=O)c1c(N)n(/N=C/c2cccs2)c2nc3ccccc3nc12`: 0%. Next, `COc1ccccc1N1CCN(C(=O)CSc2nc(-c3ccccc3)cc(=O)[nH]2)CC1`: 1%; `Cc1cc2cc(CN(CCCN3CCOCC3)C(=O)NC3CCCCC3)c(=O)[nH]c2cc1C`: 2%; `O=C(Cn1c(=O)n(CC2CCCO2)c(=O)c2ccccc21)c1ccccc1` (stereo unspecified): 0%. Take `O=C(O)C1CC(=O)N(CCOc2ccccc2)C1` (stereo unspecified): the inhibition is 8%. The result for `Nn1c(SCC(=O)Nc2ccc(F)cc2)nnc1-c1cccnc1` reads 0%; that for `CCS(=O)(=O)Nc1ccc(C(=O)CC2(O)C(=O)Nc3ccccc32)cc1` (stereo unspecified), 14%. `CCOC(=O)c1nnc2ccnn2c1N`: the inhibition was 0%.

Regarding `CCn1cc(C(=O)O)c(=O)c2cc(F)c(N3CCNCC3)nc21`, the inhibition is 6%.

In the case of `Cc1ccc(S(=O)(=O)N2CCCC2C(=O)OCc2ccco2)cc1` (stereo unspecified), the inhibition is 5%.

As to `CCOC(=O)N1CCC2(CC1)CC(=O)c1c(ccc3oc(C(=O)O)c(C)c13)O2`, the inhibition is 0%.
